# Test results: PubChem BioAssay (NCI)
# About 79,000 compounds went through this panel and 15% of them were active in at least one assay; those are over-represented in the sample as a whole. Calls of active or inactive are those of the source. Rule as the data show it: active = growth inhibition above about 70%; inactive = the rest.
# Tests used:
# [1] = NCI Yeast Anticancer Drug Screen. Data for the rad50 strain (AID 155);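 also: 0% = growth of vehicle-only cultures of the same strain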; conditions: S. cerevisiae rad50 strain growth inhibition; at 50.0 µM; hits give high values
# In short: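 Relative growth inhibition (compound vs vehicle) was measured in yeast with a defined repair-gene alteration.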
# [2] = NCI Yeast Anticancer Drug Screen. Data for the mec2-1 strain (AID 157); conditions: S. cerevisiae mec2-1 strain, at 50.0 µM, hits give high values
# In short: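 Test agents were screened against the mec2-1 yeast strain, with defined DNA repair or cell cycle alteration. Growth was scored as inhibition against vehicle-only controls.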
# [3] = NCI Yeast Anticancer Drug Screen. Data for the sgs1 mgt1 strain (AID 161);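 also: 0% = growth of cultures given vehicle only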; conditions: S. cerevisiae sgs1 mgt1 strain, at 50.0 µM, hits give high values
# In short: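 Read-out: growth inhibition vs vehicle controls. Cells: mutant yeast strain deficient in DNA damage repair.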
# [4] = NCI Yeast Anticancer Drug Screen. Data for the cln2 rad14 strain (AID 165);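 also: 0% = growth equal to vehicle treated cultures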; conditions: S. cerevisiae cln2 rad14 strain, at 50.0 µM, hits give high values
# In short: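 Growth of compound-exposed yeast (cln2 rad14 genotype) measured and expressed as inhibition relative to vehicle.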
# [5] = NCI Yeast Anticancer Drug Screen. Data for the bub3 strain (AID 167); conditions: S. cerevisiae bub3 mutant strain, at 50.0 µM, hits give high values
# In short: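 Screening used yeast with an engineered genetic alteration affecting cell cycle control. Compound-exposed cultures were compared with vehicle cultures, and reduced growth was taken as inhibition.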
# [6] = NCI Yeast Anticancer Drug Screen. Data for the mlh1 rad18 strain (AID 175); conditions: S. cerevisiae mlh1 rad18 strain growth inhibition; at 50.0 µM; hits give high values
# In short: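 In this whole-cell yeast screen, a strain with altered DNA damage repair is challenged with compound, and its growth is measured against matched vehicle-treated controls.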
SMILES,growth inhibition [1],growth inhibition [2],growth inhibition [3],growth inhibition [4],growth inhibition [5],growth inhibition [6]
Nc1cc2c(O)cc(S(=O)(=O)O)cc2cc1S(=O)(=O)O,-5.9% (inactive),8.15% (inactive),2.35% (inactive),14.1% (inactive),34.2% (inactive),-4.3% (inactive)
S=C1SCN(c2ccc3c(c2)OCO3)CN1c1ccc2c(c1)OCO2,-24.4% (inactive),-33.9% (inactive),20.9% (inactive),-0.6% (inactive),-1.05% (inactive),-20.1% (inactive)
Cc1cc(Cl)c2ccc(Cl)c(C)c2n1,6.65% (inactive),-8.55% (inactive),3.65% (inactive),-11.1% (inactive),5.4% (inactive),0.15% (inactive)
CCOC(=O)CNCc1cccc(C)c1,-1.45% (inactive),-10.2% (inactive),-19.1% (inactive),-82.8% (inactive),0.6% (inactive),1.95% (inactive)
CCCOC(=O)Nc1cccc2ccccc12,0.65% (inactive),-9.3% (inactive),12.5% (inactive),-62.4% (inactive),-21.8% (inactive),-17.2% (inactive)
Cc1cc(NC(=O)NC(=O)c2ccccc2NC(=O)CN(C)C)ccc1Oc1ncc(Br)cn1,-10.3% (inactive),-28.9% (inactive),0.5% (inactive),-6.2% (inactive),-21% (inactive),-26.7% (inactive)
CC(=O)Nc1ccc(Sc2ccc(NC(C)=O)cc2O)c(O)c1,34.1% (inactive),17% (inactive),32% (inactive),-31.4% (inactive),14.7% (inactive),41.9% (inactive)
O=C1C=CC2CCC1C2 (stereo not drawn),24.8% (inactive),-6.25% (inactive),-20.5% (inactive),26.6% (inactive),-38.8% (inactive),-29.3% (inactive)
CCC(=O)CC(C)=O.CCC(=O)CC(C)=O.[Cu],-10.3% (inactive),19.4% (inactive),5.5% (inactive),-31% (inactive),-2.2% (inactive),14.2% (inactive)
O=C(Cc1ccccc1)OCC(=O)c1ccc(-c2ccccc2)cc1,-1.05% (inactive),15.1% (inactive),0.9% (inactive),39.8% (inactive),19.1% (inactive),-5.15% (inactive)
O=C1OC(Cc2ccccc2)=N/C1=C/c1ccccc1,9.05% (inactive),0.8% (inactive),1.15% (inactive),-9% (inactive),2.7% (inactive),4.55% (inactive)
CC(C)N(CCC#N)C(=S)Nc1cccc(C(F)(F)F)c1,21.6% (inactive),13.2% (inactive),25.1% (inactive),0.25% (inactive),12.2% (inactive),-2.85% (inactive)
O=C(Nc1nc(C23CC4CC(CC(C4)C2)C3)cs1)c1c(O)c2ccccc2[nH]c1=O,-29.2% (inactive),-23.9% (inactive),-8.75% (inactive),8.95% (inactive),-6.45% (inactive),-22.5% (inactive)
COC(=O)/C=C/C(=N/N(C)c1ccccc1)c1ccccc1,3.35% (inactive),-0.2% (inactive),2.75% (inactive),-49% (inactive),11% (inactive),-5.15% (inactive)
Cc1cn(-c2c(C)c(C)c(-n3c(C)ccc3C)c(C)c2C)cc1C,-3.1% (inactive),-5.55% (inactive),-6.2% (inactive),-15.8% (inactive),4.85% (inactive),0% (inactive)
CCCCC(C(N)=O)C(C)(C)C(=O)O (stereo not drawn),-6% (inactive),-0.45% (inactive),4.9% (inactive),-21.2% (inactive),9.85% (inactive),-1.75% (inactive)
NC(=O)N/N=C/C1CCc2ccccc2C1 (stereo not drawn),6.45% (inactive),-10.4% (inactive),-12.3% (inactive),-6.2% (inactive),-1.4% (inactive),1.5% (inactive)
CCCCOC(=O)CNC(=O)OC/C=C/C#CC#C/C=C/COC(=O)NCC(=O)OCCCC,-20.2% (inactive),-35.8% (inactive),-24.4% (inactive),-17.9% (inactive),0.3% (inactive),-19.9% (inactive)
CCOC(=O)C[P+](c1ccc(OC)cc1)(c1ccc(OC)cc1)c1ccc(OC)cc1,90.8% (active),95.8% (active),92.5% (active),92.9% (active),92.3% (active),91.5% (active)

SMILES,growth inhibition [1],growth inhibition [2],growth inhibition [3],growth inhibition [4],growth inhibition [5],growth inhibition [6]
CC(Cc1ccccc1)NC(=O)c1ccncc1 (stereo not drawn),2.5% (inactive),7.45% (inactive),-5.4% (inactive),-39.7% (inactive),-0.85% (inactive),2% (inactive)
O=C(O)c1ccccc1C(=O)NCc1ccc(Cl)cc1Cl,-3.75% (inactive),22.6% (inactive),21.4% (inactive),-7.3% (inactive),19.9% (inactive),38.8% (inactive)
O=C1c2ccccc2C2(Br)C(=O)c3ccccc3C12Br (stereo not drawn),98.6% (active),99% (active),98.8% (active),98.5% (active),98.5% (active),98.9% (active)
O=C1NC2(CCN(CCc3ccccc3)CC2)Oc2ccccc21,28.9% (inactive),-10.2% (inactive),15.7% (inactive),17.6% (inactive),11.5% (inactive),11.1% (inactive)
CCOC(=O)/C=C/CI,12.8% (inactive),-34.5% (inactive),10.4% (inactive),8.4% (inactive),13.5% (inactive),16.2% (inactive)
c1ccc(-c2ccc(C(=C(c3ccc(-c4ccccc4)cc3)c3ccc(-c4ccccc4)cc3)c3ccc(-c4ccccc4)cc3)cc2)cc1,1.1% (inactive),-0.85% (inactive),-9.9% (inactive),-4.15% (inactive),-4.7% (inactive),-12.6% (inactive)
O=C(CCl)Nc1cc(Cl)c(Cl)cc1Cl,32.4% (inactive),21.8% (inactive),58.1% (inactive),2.75% (inactive),64.8% (inactive),37% (inactive)
CCCCCCC(=O)/C=C/c1ccccc1Cl,-12.2% (inactive),-29.6% (inactive),-1.35% (inactive),10.3% (inactive),15.1% (inactive),10.1% (inactive)
NCc1ccccc1F,-10.2% (inactive),-23.9% (inactive),12.3% (inactive),13.7% (inactive),-6.75% (inactive),4.15% (inactive)
COC1OCC(OS(C)(=O)=O)C(OS(C)(=O)=O)C1OS(C)(=O)=O (stereo not drawn),-22.5% (inactive),-6.1% (inactive),-26.1% (inactive),-55.2% (inactive),-1% (inactive),-2.85% (inactive)
O=C(O)C1CCCCN1O (stereo not drawn),-7.85% (inactive),-2.15% (inactive),-15.9% (inactive),5.75% (inactive),10.9% (inactive),-6.15% (inactive)
CC(O)CN1CCN(CN(CC(C)O)CC(C)O)CC1 (stereo not drawn),0.55% (inactive),7.25% (inactive),10.7% (inactive),-2.65% (inactive),9% (inactive),-16.4% (inactive)
Nc1cnccc1NCC(O)c1ccccc1 (stereo not drawn),9.95% (inactive),-5.9% (inactive),-6.65% (inactive),-15.6% (inactive),-1.5% (inactive),-8.6% (inactive)
CCc1cccc(C)c1NC(=O)C(=O)CC(=O)CCCO,-37.6% (inactive),21.7% (inactive),27.6% (inactive),-27.9% (inactive),0.05% (inactive),25.4% (inactive)
O=C(/C=C/c1ccco1)N1CCN(Cc2ccccc2)CC1,3.7% (inactive),8.15% (inactive),23% (inactive),32.2% (inactive),53% (inactive),14.4% (inactive)
Cc1ccccc1-n1c(=S)[nH]c2c(sc(=O)n2-c2ccccc2C)c1=O,3.95% (inactive),-7.9% (inactive),0.8% (inactive),17.6% (inactive),0.1% (inactive),-11.4% (inactive)
O=C(O)c1cc(/C=C/c2cc(O)ccc2O)ccc1O,-14.7% (inactive),-21.8% (inactive),-24.8% (inactive),-2.05% (inactive),-33.4% (inactive),-39.6% (inactive)
Cc1cc(/C=N/N2CCN(/N=C/c3cc(C)n(-c4ccccc4)c3C)CC2)c(C)n1-c1ccccc1,2.5% (inactive),-9.15% (inactive),-2.7% (inactive),-27.9% (inactive),-2.95% (inactive),-13.6% (inactive)
c1ccc(C2OCCO2)c(OCCOc2cc(OCCOc3ccccc3C3OCCO3)c(OCCOc3ccccc3C3OCCO3)cc2OCCOc2ccccc2C2OCCO2)c1,-7.6% (inactive),-18.9% (inactive),-9.9% (inactive),0.3% (inactive),-4.3% (inactive),12.3% (inactive)
